Screens (PubChem BioAssay)
This excerpt belongs to a sample that is enriched for hits.
12-LOX inh: ALOX12 (human) lipoxygenase inhibition; P18054; purified 12hLO, xylenol orange hydroperoxide absorbance; Potency, µM (highest dose often 108 µM), for inactives: at the top dose activity change, negative = inhibition, actives largely listed as inhibitors; 1.1% of 580,000 active; AID 1671190; note: potency is the fitted concentration of half-maximal effect
Target sequence (P18054 whole entry, looked up): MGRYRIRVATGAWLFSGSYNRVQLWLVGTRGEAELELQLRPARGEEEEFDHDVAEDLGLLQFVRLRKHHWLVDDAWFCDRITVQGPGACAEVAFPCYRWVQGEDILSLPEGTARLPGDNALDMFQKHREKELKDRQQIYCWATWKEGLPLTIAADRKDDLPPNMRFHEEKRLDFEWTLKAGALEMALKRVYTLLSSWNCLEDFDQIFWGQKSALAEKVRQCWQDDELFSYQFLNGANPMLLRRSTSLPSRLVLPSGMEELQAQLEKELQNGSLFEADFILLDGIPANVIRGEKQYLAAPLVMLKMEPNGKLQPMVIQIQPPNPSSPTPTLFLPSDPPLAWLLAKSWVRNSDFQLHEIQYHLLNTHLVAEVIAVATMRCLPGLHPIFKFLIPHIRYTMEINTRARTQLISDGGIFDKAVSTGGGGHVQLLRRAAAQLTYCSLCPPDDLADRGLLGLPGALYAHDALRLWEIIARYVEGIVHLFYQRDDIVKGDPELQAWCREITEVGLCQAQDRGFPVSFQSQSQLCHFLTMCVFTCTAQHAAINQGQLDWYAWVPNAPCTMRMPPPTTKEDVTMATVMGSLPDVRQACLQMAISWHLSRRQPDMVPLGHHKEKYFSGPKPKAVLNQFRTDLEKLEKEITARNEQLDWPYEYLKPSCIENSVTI
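Hydroperoxide product was detected by ferrous iron/xylenol orange as the 573 to 405 nm absorbance ratio. Arachidonic acid at 40 uM (final) was turned over for 30 min at room temperature by 150 nM human 12hLO, pH 7.0 Hepes buffer, after 15 min compound preincubation.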
DT40 TDP1 CPT: DT40-hTDP1 cell growth loss with CPT. 12% of 420,000 active. chicken DT40 Tdp1-/-;hTDP1 cells + 20 nM CPT, ATP luminescence, 48 h. Potency, µM (series often up to 46.2 µM), without a hit: at the top dose activity change, negative = growth inhibition, actives largely listed as inhibitors. AID 686979; note: potency is the fitted concentration of half-maximal effect; nearly all actives have a fitted effect of over 55% in size
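Chicken DT40 Tdp1-/- cells complemented with human TDP1, 400 cells/well, exposed to compounds plus 20 nM camptothecin for at least 48 h at 37 C; viability read as ATP content by CellTiter-Glo luminescence.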
HT1080NT lethal: kills 2HG-producing HT-1080-NT fibrosarcoma cells; HT-1080-NT fibrosarcoma viability, CellTiter-Glo ATP luminescence, 48 h; Potency, µM (series often up to 46.1 µM), for inactives: at the top dose activity, negative = less viability, hits mostly cytotoxic; 1.6% of 360,000 active;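 note: NT is the 2HG producing partner of a matched IDH1 knockdown line; potency is the fitted concentration of half-maximal effect; 0% = DMSO-treated cells and -100% = media-only wells without cells; nearly all actives have a fitted effect of over 55% in size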
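HT-1080-NT fibrosarcoma cells (2HG-overproducing), 750 cells/well in RPMI with 5% FBS, dosed after 2 h and incubated 48 h at 37C. CellTiter-Glo luminescence normalized to DMSO and no-cell wells; concentration-response curves fitted and classed.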
DT40 TDP1 no CPT: qHTS for Inhibitors of human tyrosyl-DNA phosphodiesterase 1 (TDP1): qHTS in cells in absence of CPT. DT40 Tdp1-/- hTDP1 cells, no CPT, ATP luminescence, 48 h. Potency, µM (titrated, usually from 46.2 µM), for inactives: at the top dose activity change, negative = growth inhibition, most hits filed as inhibitors. 15% of 420,000 active. AID 686978, 2013; note: potency is the fitted concentration of half-maximal effect; nearly all actives have a fitted effect of over 55% in size
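Seeded 400 DT40-hTDP1 cells/well (vehicle DMSO, no 20 nM CPT); pinned compounds; ≥48 hr at 37 °C; CellTiter-Glo luminescence as viability measure.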
HT1080 IDH1KD tx: toxicity to HT-1080 IDH1 knockdown cells (counter line). Potency, µM (series often up to 46.1 µM), for inactives: at the top dose activity, negative = toxicity, hits mostly cytotoxic. 2% of 360,000 active. AID 686971. HT-1080 IDH1 knockdown viability, ATP luminescence, 48 h;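 note: potency is the fitted concentration of half-maximal effect; 0% = DMSO wells and -100% = cell-free medium wells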
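% activity derives from luminescence (CellTiter-Glo), normalised to DMSO and no-cell wells. HT-1080-IDH1KD cells, 750/well, had 48 h compound exposure at 37 °C.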
IL1B secr inh: inflammasome signaling inhibition, IL-1 beta readout; THP-1 LPS/ATP IL-1B secretion, AlphaLISA, 16 h; hits give low values; activity change, % at 57.5 µM; 4.7% of 360,000 active; in the data active = activity change below about -50%; inconclusive = mostly about -30% to -49%
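THP-1 cells pretreated 1 hr with compounds (up to 57.5 uM final), then stimulated with LPS (250 ng/mL final) plus ATP (1.25 mM final); secreted IL-1B measured by AlphaLISA after 16 hr, decreased signal indicating inhibition.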
Numbers without * were called inactive; i = inactive; ? = inconclusive; / = not tested or not shown. Unless noted, calls come from the whole dose curve; as a rule, active = well fitted curve in the direction sought with a large enough effect; inconclusive = small, poorly fitted or top-dose-only effect, or another doubt; inactive = no such curve, though single readings can be large; an effect the other way counts as inactive or inconclusive. Unless noted, % is set by controls: 0 for no effect and ±100 for the full control effect.

SMILES	12-LOX inh	DT40 TDP1 CPT	HT1080NT lethal	DT40 TDP1 no CPT	HT1080 IDH1KD tx	IL1B secr inh
Cc1cccc(C(=O)NC(C2CC2)C2CC2)n1	-22.3%	/	/	/	/	/
Cc1ccc(-c2cc(-c3ccc(Cl)cc3)c(C#N)c(N)n2)o1	?	6.51µM*	3.2%	9.2µM*	-12.3%	-5.7
CCNC(=O)c1ccc(CN(c2ccccc2)S(C)(=O)=O)cc1	39.7%	/	/	/	/	/
CCCCc1cnc2c(c1SCC(N)=O)c(=O)n(C)c(=O)n2C	-2.2%	/	/	/	/	/
CN1CCN(c2nc(-c3ccccc3)nc(-c3ccccc3)c2C#N)CC1	-27.0%	?	-4.4%	?	-1.8%	-96.1*
Oc1ccc2ccccc2c1CN1CCOCC1	7.08µM*	-13.3%	14.0%	-22.0%	12.4%	-15.5
O=C(CSc1nc2ncc(Br)cc2[nH]1)c1ccc([N+](=O)[O-])cc1	?	18.4µM*	-16.3%	?	-20.5%	0.0
CCc1cc[n+](C2=C([O-])c3ccccc3C(=O)/C2=N\S(=O)(=O)c2cccs2)cc1	?	2.31µM*	18.4µM*	5.17µM*	18.4µM*	-85.9*
Cc1nn(Cc2ccc(Cl)cc2)c(C)c1NC(=O)c1cc(C(C)C)on1	12.6%	20.6µM*	?	14.6µM*	-20.2%	13.3
O=C(NCCc1ccccc1)N1CCC(N2C(=O)C3(CCCCC3)C2c2ccncc2)CC1 (stereo not drawn)	40.6%	/	/	/	/	/
O=C(c1ccc(=O)[nH]c1)N(CC1CCN(Cc2ccccc2F)CC1)CC1CCCO1 (stereo not drawn)	6.7%	/	/	/	/	/
CCN(CC)CCN(C(=O)c1ccc(S(=O)(=O)N2CCCC2)cc1)c1nc2cc(C)cc(C)c2s1	385.9%	?	?	?	?	?
Cc1ccccc1-c1cc2nc(NCCc3ccncc3)n(C)c(=O)c2s1	6.2%	16.4µM*	?	14.6µM*	?	-29.0
Cc1ccccc1-c1noc(-c2ccc(N3CCCCC3)c([N+](=O)[O-])c2)n1	-17.6%	?	/	11.6µM*	/	/
FC(F)(F)c1cc(-c2ccccc2)nc(SCc2ccccc2Cl)n1	-12.4%	/	/	/	/	/
CC(C)C(=O)Nc1ccc2c(c1)C(=O)N(CCC(=O)O)C2=O	52.6%	-9.9%	-0.3%	29.1µM*	-3.4%	2.8
COC(=O)[C@@H](Cc1cccnc1)NC(=O)[C@H]1CN(C(=O)Nc2ccccc2)CCN1S(=O)(=O)c1ccccc1	-6.5%	/	/	/	/	/
CCOC(=O)c1c(NC(=O)Cc2cccs2)sc(C(=O)NC2CCCCC2)c1C	-17.2%	?	7.1%	16.4µM*	7.2%	13.3
CCC(C)Cc1nccc(C2(c3ccccc3Cl)CCNCC2)n1 (stereo not drawn)	-9.6%	/	/	/	/	/
CCCN(Cc1ccccc1)C(=O)c1ccc(CNC(N)=O)cc1	-4.1%	/	/	/	/	/
CCOC(=O)c1c(-c2ccc(OC)c(OC)c2)csc1NC(=O)CNC(C)(C)CC	2.8%	/	/	/	/	/
C/C(CCc1oc2ccc(Br)cc2c1-c1ccc(C)o1)=N\O	11.2µM*	/	/	/	/	/
O=C(Nc1ccccn1)c1cc(-c2ccc(Cl)s2)nc2ccccc12	2.4%	?	-18.2%	?	-18.7%	12.4
COC(=O)c1sccc1-c1ccc(C(=O)Nc2cccc(Cl)c2)o1	?	?	-6.0%	23.1µM*	-6.8%	11.0
CC(NC(=O)COc1ccccc1)C(=O)NCc1ccc(S(N)(=O)=O)cc1 (stereo not drawn)	-12.9%	-6.6%	4.1%	-6.0%	2.9%	21.6
O=C(c1ccc(Cl)cc1)C(Cn1cncn1)C(Sc1ccccc1)c1ccccc1 (stereo not drawn)	-17.9%	?	?	?	?	-61.1*
CC1(C)CC(=O)C2=C(C1)N=C1c3ccccc3C(=O)C1C2c1ccc(Cl)cc1 (stereo not drawn)	?	?	?	?	?	-59.5*
Cc1c(CCC(=O)N2CCC(C(=O)O)(c3ccccc3)CC2)c(=O)oc2cc3oc4c(c3cc12)CCCC4	0.3%	1.1%	0.6%	-12.8%	1.5%	15.1
